This passage reports growth inhibition results from the supplement of paper PMC7556523.

A number with no mark means an inactive call.

For assay [1], the system named is Sporothrix brasiliensis CBS 133006. The assay can be described thus: growth inhibition relative to untreated control; higher = more growth inhibition (more antifungal activity), active = 80 or more; extreme values may be limits of the assay. The following applies: 1 µM; 48 h. Put shortly: (§1)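 Yeast-form cells of the reference isolates (grown 7 days in brain heart infusion broth with 2% glucose at 36°C) were exposed at 1 x 10^5 CFU/ml to library compounds at a final 1 μM for 48 h at 35°C in 5% CO2. Growth was checked by visual inspection under an inverted light microscope and quantified by spectrophotometric readings. The value is percent growth inhibition relative to untreated control. Runs were in quadruplicate.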

Assay [2] concerns Sporothrix schenckii ATCC 32286. Described as above. The following applies: 1 µM; 48 h. An outline of the steps:
as §1

On to `COc1ccc(S(=O)(=O)Nc2ccc(CN3CCN(C(=O)c4cccc(C#N)c4)CC3)cc2)cc1`, for which the results for the growth inhibition in assay [1] and in assay [2] were 4.25% and 7.75%, respectively.
Regarding `CCc1ccccc1-n1c(C)cn2c3c(=O)n(C(C(=O)OC)C(C)C)c(=O)n(C)c3nc12` (stereo not drawn), the growth inhibition in assay [1] was 15.8%; in assay [2], 0%.
On the same counts, the results for `c1csc(-c2cnc3sc(NCC4CCOCC4)nn23)c1` are 19.8% and 8.75%.
The matching figures for `COCC(C)NC(=O)CSc1ncnc2sc(-c3ccccc3)cc12` (stereo not drawn): 17.8% and 14.2%.
On the same counts, the results for `CCc1c(C)nc(-n2nc(C)cc2NC(=O)c2ccccc2SC)[nH]c1=O` are 93.5% (active) and 76.8%.
For the compound `O=C1[C@@H](Oc2ccccc2)[C@@H](c2ccc(Cl)cc2)N1CCn1cnc2c(NCc3ccccc3)ncnc21`, the figures for the growth inhibition in assay [1] and in assay [2] were 14% and 17.8%, respectively.
Take `CN(C)CCNC(=O)N1CCCN(c2ncnc3cc(-c4ccccc4)sc23)CC1`: the growth inhibition was 10.5% in assay [1] and 13.2% in assay [2].
Turning to `Cc1cc2nc(NC(=O)C(C)(C)C)nc(Cl)c2n1Cc1ccc(Cl)cc1`, the growth inhibition is 14.8% in assay [1] and 2.5% in assay [2].
The matching figures for `CC(=O)NCC1CN(c2ccc(-c3ccc(CO)cc3)c(F)c2)C(=O)O1` (stereo not drawn): 4% and 13.2%.
On the same counts, the results for `COc1ccc(C(=N)N)cc1-c1cn(-c2ccc(C(=N)N)cc2)nn1` are 51.8% and 0%.
With `Nc1nccc2ccc(Oc3ccncc3)cc12`, the growth inhibition in assay [1] is 9.25%; in assay [2], 14.2%.
Consider `CNC(=O)CNc1nc(-c2ccccn2)nc2scc(-c3ccccc3)c12`, for which the results for the growth inhibition in assay [1] and in assay [2] were 9.5% and 3.75%, respectively.
The matching figures for `COc1cc(C2=NCCN2)ccc1-n1cc(-c2cccc(C3=NCCN3)c2)nn1`: 18.5% and 5.5%.
Consider `O=C(Nc1nnc(-c2ccc(Cl)cc2)o1)c1cccc(C(F)(F)F)c1`, for which the figures for the growth inhibition in assay [1] and in assay [2] were 100% (active) and 85.5% (active), respectively.
The matching figures for `CCCCOC(=O)Nc1cc2nc(C3CCCCC3)[nH]c2cc1N1CCCC1`: 11% and 0%.
The matching figures for `Cc1[nH]c2ccccc2c1C(c1cccs1)N1CCN(C)CC1` (stereo not drawn): 4.75% and 15.2%.
Consider `c1ccc2c(c1)CN(CC1CC1)CC1(CCN(Cc3c[nH]c4cnccc34)CC1)O2`, for which the growth inhibition in assay [1] is 1.25%; in assay [2] it was 0%.
With `O=C(NCc1ccco1)N1CCN(Cc2ccc(Cl)s2)CC1`, the growth inhibition in assay [1] was 0%; in assay [2], 0.25%.
On the same counts, the results for `COc1ccccc1OCCCCn1c(C2CC2)nc2ccccc21` are 7.75% and 9.25%.
On the same counts, the results for `Cc1nnc(NCc2cccc(Cl)c2)c2ccccc12` are 3% and 8.75%.
The matching figures for `COc1cccc(-c2cc3c(Nc4cccnc4)nccc3[nH]2)c1`: 4% and 5%.
Consider `CCN(CC)S(=O)(=O)c1ccc(Cl)c(C(=O)Nc2ccc3nc(C)sc3c2)c1`, for which the growth inhibition in assay [1] was 0.5%; in assay [2], 9.75%.
On the same counts, the results for `COc1ccc(Cl)cc1NC(=O)CN(C)C(=O)c1cnn(-c2ccccc2)n1` are 14.5% and 15.2%.
For `OC[C@H]1O[C@@H](n2c3ccc(Cl)cc3c3c(-c4cc5ccccc5o4)ncnc32)C(O)[C@H]1O` (stereo partly drawn), the growth inhibition was 10.8% in assay [1] and 18.8% in assay [2].
The matching figures for `O=C(NCc1nnc2n1CCCCC2)c1ccc(-c2ccc(F)cc2)o1`: 11.2% and 0%.
The matching figures for `Cc1ccc(S(=O)(=O)N2CCN(C(=O)c3cc(-c4ccccc4)n[nH]3)CC2)cc1`: 1.5% and 2%.
The matching figures for `Cc1cc(C)n(-c2ccc(NC(=O)C3CCN(Cc4cnc(C)s4)CC3)cc2)n1`: 5.5% and 1.25%.
As to `Cc1nn(C(=O)Nc2cccc(C(F)(F)F)c2)c(C)c1Sc1ncccn1`, the growth inhibition was 28.2% in assay [1] and 15.2% in assay [2].
On the same counts, the results for `Cc1cc(OCC(=O)NCc2ccccc2)c2cc(Br)ccc2n1` are 10% and 4%.
On the same counts, the results for `CCCNC(=O)N1CCC2(CC1)CC(=O)c1cc(C)ccc1O2` are 2.25% and 2.25%.
On the same counts, the results for `FC(F)(F)c1nnc2ccc(Cl)nn12` are 9.25% and 14%.
`Nc1ncnc2[nH]nc(Cc3cccc4ccccc34)c12`: the growth inhibition is 6.25% in assay [1] and 0% in assay [2].
For the compound `Cc1ccc2c(c1C)NC(=O)C21NN=C(c2ccccc2)S1` (stereo not drawn), the figures for the growth inhibition in assay [1] and in assay [2] were 7.25% and 4.5%, respectively.
On the same counts, the results for `COc1cc(CN2CCC3(C=Cc4ccccc43)CC2)cc2c1OCO2` are 4.25% and 3.25%.
On the same counts, the results for `CCOc1ccc(-c2nc(NC(=O)CS(=O)(=O)c3ccccc3)sc2C)cc1` are 5.25% and 0.5%.
On the same counts, the results for `O=C(NC1CCN(c2ccnc3ccccc23)C1)c1cccc(C(F)(F)F)c1` (stereo not drawn) are 0% and 1.5%.
`CCc1nc2ccc(C(=O)NCc3ccc4c(c3)OCO4)cn2c1N(C)Cc1cccs1`: the growth inhibition in assay [1] is 7%; in assay [2], 2.75%.
Regarding `COC(=O)c1c(NC(=O)c2cc3ccccc3oc2=O)sc2c1CCN(Cc1ccccc1)C2`, the growth inhibition in assay [1] was 8.75%; in assay [2] it was 15%.
On the same counts, the results for `c1ccc(-c2cc(N3CCCCC3)c3ccccc3n2)nc1` are 35.2% and 14.8%.
The matching figures for `c1ccc(Oc2ccc(-c3cc(N4CCNCC4)[nH]n3)cc2)cc1`: 0% and 4%.
On the same counts, the results for `CC(C)(C(=O)Nc1ccc(F)cc1)n1cc(-c2ccccc2F)cn1` are 0% and 11%.
On to `Cc1ccc(S(=O)(=O)Nc2ccc(CN3CCN(C(=O)c4cccc(C#N)c4)CC3)cc2)cc1`, for which the growth inhibition in assay [1] is 2%; in assay [2], 0.5%.
On the same counts, the results for `c1ccc(-c2[nH]c3ccccc3c2C(c2ccccn2)N2CCCC2)cc1` (stereo not drawn) are 4.25% and 12.2%.
On the same counts, the results for `CC(C)(C)c1cnc(NC(=O)c2ccccc2O)s1` are 8% and 0%.
For the compound `COc1ccc(-c2nc(-c3cccc(NC(=O)Cc4ccc(F)cc4)c3)no2)cc1OC`, the results for the growth inhibition in assay [1] and in assay [2] were 6.25% and 4%, respectively.
With `Cc1noc(C)c1COc1cccc(C(=O)N=c2[nH]cccc2C)c1`, the growth inhibition in assay [1] is 0%; in assay [2], 8.25%.
On the same counts, the results for `O=C(Nc1ccc(C(F)(F)F)c(C(F)(F)F)c1)c1cc(Cl)ccc1O` are 92.5% (active) and 62%.
As to `c1cc(C2=NCCN2)cc(-c2cc(-c3ccc(C4=NCCN4)cc3)no2)c1`, the growth inhibition was 5.5% in assay [1] and 0% in assay [2].
For `Cc1cc(NC(=O)c2ccc(S(=O)(=O)N(Cc3ccccc3)C(C)C)cc2)no1`, the growth inhibition in assay [1] is 18.2%; in assay [2], 2.75%.
`O=C(COc1cccc(F)c1)Nc1nc(-c2ccccn2)cs1`: the growth inhibition is 22.5% in assay [1] and 8.75% in assay [2].
The matching figures for `CCCCCCCCCCCCCCCCOP(=O)([O-])OCC[N+](C)(C)C`: 24.8% and 0%.
On the same counts, the results for `FC(F)(F)c1cccc(-c2nc3c(NCc4ccncc4)nccc3[nH]2)c1` are 38% and 4%.
For the compound `O=C(Nc1nnc(S)s1)c1cc(Br)ccc1Cl`, the growth inhibition in assay [1] was 6.75%; in assay [2], 4%.
Consider `Cc1nc(-c2ccccn2)nc(N2CCC(Cc3ccccc3)C2)c1Cl` (stereo not drawn), for which the growth inhibition was 63% in assay [1] and 13% in assay [2].
The matching figures for `COc1ccc(C2=NCCN2)cc1-c1cn(-c2cccc(C3=NCCN3)c2)nn1`: 12.8% and 3%.
On the same counts, the results for `O=C(NCCc1c[nH]c2ccccc12)c1cc2ccccc2oc1=O` are 17.8% and 4.5%.
The matching figures for `O=C(Nc1nc(-c2ccccn2)cs1)C1CC1c1ccccc1F` (stereo not drawn): 9.5% and 34.2%.
For `CNC(=O)c1nn(C)c2c1C(C)(C)Cc1cnc(Nc3ccc(N4CCN(C)CC4)cc3)nc1-2`, the growth inhibition was 37.5% in assay [1] and 1.25% in assay [2].
As to `CC(C)/N=c1\cc2n(-c3ccc(Cl)cc3)c3ccccc3nc-2cc1Nc1ccc(Cl)cc1`, the results for the growth inhibition in assay [1] and in assay [2] were 7.25% and 12.2%, respectively.
The matching figures for `Cc1nc(-c2ccccn2)nc(NCCc2ccc(S(C)(=O)=O)cc2)c1Cl`: 13% and 0%.
With `CC(=O)N1CCc2cc3nc(C)cc(C)c3cc21`, the growth inhibition in assay [1] was 4%; in assay [2], 0%.
On the same counts, the results for `Clc1ccc(-n2cc(COc3ccnc4ccccc34)nn2)cc1` are 13.5% and 10%.
With `CC(C)(C)[C@H]1CC[C@H](CC2=C(O)C(=O)c3ccccc3C2=O)CC1`, the growth inhibition was 88% (active) in assay [1] and 14% in assay [2].
Turning to `CCOc1ccccc1NC(C)C(=O)Nc1cc(C(F)(F)F)ccc1N1CCOCC1` (stereo not drawn), the growth inhibition in assay [1] was 27.8%; in assay [2] it was 0%.
Consider `Nc1cccnc1Nc1ccc(Cl)cc1`, for which the values for the growth inhibition in assay [1] and in assay [2] were 13.8% and 0%, respectively.
With `COc1cc(C2=NCCN2)ccc1-c1cn(-c2cccc(C3=NCCN3)c2)nn1`, the growth inhibition is 14% in assay [1] and 1.25% in assay [2].
On the same counts, the results for `c1ccc(Oc2ccc(-c3cncc(-c4ccc5[nH]ccc5c4)n3)cc2)cc1` are 8% and 12.5%.
On the same counts, the results for `C[C@H]1c2cccc(O)c2C(=O)C2=C(O)[C@]3(O)C(=O)C(C(N)=O)=C(O)[C@@H](N(C)C)[C@@H]3[C@@H](O)[C@@H]21` are 9.12% and 10.5%.
On the same counts, the results for `N#Cc1ccc(-c2ccc(OCC(N)=O)cc2)cc1` are 19.2% and 0%.
As to `COc1cccc(NC(=O)c2c(NC(=O)c3cccnc3)sc3c2CCC3)c1`, the figures for the growth inhibition in assay [1] and in assay [2] were 15.8% and 13.8%, respectively.
The matching figures for `COC(=O)c1c(NC(=O)c2c(F)c(F)c(F)c(F)c2F)sc2c1CCCCC2`: 13.8% and 0.75%.
On the same counts, the results for `N#CCN(CCCCN1CCN(c2ccc(F)cc2)CC1)C(=O)OCc1ccccc1` are 11.2% and 2.5%.
The matching figures for `CC(C)NCC(=O)Nc1cccc(C(=O)Nc2cccc(C(F)(F)F)c2)c1`: 11.5% and 3.75%.
With `COc1ccc(C2(C(=O)Nc3ccc(Br)cc3)CCCC2)cc1`, the figures for the growth inhibition in assay [1] and in assay [2] were 59.8% and 13%, respectively.
